About 14,000 (4.5%) of roughly 310,000 compounds showed an effect of 50% or more. The effect is printed as a negative number. This excerpt belongs to a sample that is enriched for strong results.
These compounds were tested against human ether-à-go-go-related gene (hERG) potassium channel (human, UniProt Q12809) (assay: primary screen, population patch clamp on CHO cells stably expressing hERG; higher = less effect of the substance).
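Note: peak tail current of the secondary pulse compared with the same well before compound.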

Sequence of human ether-à-go-go-related gene (hERG) potassium channel (Q12809 whole entry, looked up): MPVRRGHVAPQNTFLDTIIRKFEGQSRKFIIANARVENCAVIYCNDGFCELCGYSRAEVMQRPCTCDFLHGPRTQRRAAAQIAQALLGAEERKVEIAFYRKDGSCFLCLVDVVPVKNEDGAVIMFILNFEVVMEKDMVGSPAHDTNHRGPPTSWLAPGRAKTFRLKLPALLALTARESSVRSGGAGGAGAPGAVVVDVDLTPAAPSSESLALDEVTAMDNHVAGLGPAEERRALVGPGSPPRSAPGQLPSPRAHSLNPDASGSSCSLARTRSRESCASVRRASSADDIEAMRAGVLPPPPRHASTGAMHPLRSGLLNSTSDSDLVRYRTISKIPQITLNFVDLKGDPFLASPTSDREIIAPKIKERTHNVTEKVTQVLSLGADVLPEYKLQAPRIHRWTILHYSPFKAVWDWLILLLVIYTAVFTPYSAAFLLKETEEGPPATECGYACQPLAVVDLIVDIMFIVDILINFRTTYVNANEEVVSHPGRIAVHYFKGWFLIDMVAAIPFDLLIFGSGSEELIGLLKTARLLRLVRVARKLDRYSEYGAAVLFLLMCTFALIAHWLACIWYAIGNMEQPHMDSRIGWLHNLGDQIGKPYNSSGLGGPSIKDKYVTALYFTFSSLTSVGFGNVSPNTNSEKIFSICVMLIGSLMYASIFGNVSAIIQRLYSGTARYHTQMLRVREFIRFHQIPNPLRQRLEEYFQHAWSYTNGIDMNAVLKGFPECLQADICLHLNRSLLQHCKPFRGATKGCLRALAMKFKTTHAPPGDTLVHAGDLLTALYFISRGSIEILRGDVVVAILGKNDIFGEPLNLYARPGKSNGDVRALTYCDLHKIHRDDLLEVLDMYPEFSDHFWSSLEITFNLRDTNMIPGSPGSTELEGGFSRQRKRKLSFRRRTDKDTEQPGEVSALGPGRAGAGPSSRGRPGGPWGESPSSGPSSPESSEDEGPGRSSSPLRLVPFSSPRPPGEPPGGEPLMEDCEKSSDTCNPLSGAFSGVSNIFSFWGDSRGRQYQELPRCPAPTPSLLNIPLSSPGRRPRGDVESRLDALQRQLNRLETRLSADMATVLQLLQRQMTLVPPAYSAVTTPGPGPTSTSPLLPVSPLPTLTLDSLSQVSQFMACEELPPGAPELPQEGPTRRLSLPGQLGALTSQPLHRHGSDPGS

| Structure (SMILES) | hERG current change (%, negative = inhibition) at 10uM [%] |
| --- | --- |
| CC(=O)c1cn(Cc2ccc(C#N)cc2)c2ccccc12 | -19.9 |
| COc1cc(N2C(=O)c3ccccc3C2=O)c(Cl)cc1C(=O)OCC(=O)N(C)C | -28.5 |
| Fc1cc(Br)ccc1NC(=S)NCCc1ccccc1 | -1.43 |
| Cc1cc(=O)oc2c(C)c(OCC(=O)N3CCN(c4ccccc4)CC3)ccc12 | -24.8 |
| COc1ccc(-n2cc(-c3ccccc3)c3c(NN4CCOCC4)ncnc32)cc1 | -40.6 |
| Cc1cc(C)cc(NC(=S)NC2CC3CCCC(C2)N3Cc2cccs2)c1 (centres unmarked) | -52.9 |
| CC1Cc2cc(S(=O)(=O)NCCc3ccccc3)ccc2N1C(=O)C1CC1 (centres unmarked) | 13.7 |
| C=CCn1c(CCNC(=O)c2cccs2)nnc1SCC(=O)Nc1cccc(F)c1 | -34.6 |
| CN(C1CCS(=O)(=O)C1)S(=O)(=O)c1cccs1 (centres unmarked) | -51.6 |
| COCC(=O)N1CCCC(C(=O)c2ccc(Oc3ccccc3)cc2)C1 (centres unmarked) | -34.1 |
| CC(C)(C)OC(=O)CNC(=O)c1nc[nH]c1C(=O)N1CCN(C(=O)OC(C)(C)C)CC1 | -15.8 |
| COc1ccc2nc(Nc3nc4cc5c(cc4s3)OCO5)sc2c1 | 6.67 |
| COc1ccc(-c2cc(C(=O)N(C)CCc3ccc(OC)c(OC)c3)c3ccccc3n2)cc1 | -29.4 |
| COc1cccc(C(=O)Nc2sc(C(C)C)cc2C(N)=O)c1OC | -50.5 |
| O=C(c1ccc2c(c1)OCO2)C1CCCN(Cc2ccccc2OC(F)F)C1 (centres unmarked) | -58.8 |
| CCOCCn1c(CN2CCN(c3ccc(F)cc3)CC2)nc2c1c(=O)n(C)c(=O)n2C | -56.2 |
| O=C(O)c1ccc(-c2sc(Nc3ccccc3)n[n+]2-c2ccc(F)cc2)cc1.[Cl-] | 2.83 |
| Cc1c(C(=O)NCc2ccco2)oc2c(F)cccc12 | 1.08 |
| Brc1cccc(OCCN2CCCCC2)c1.O=C(O)C(=O)O | -21.3 |
| COc1ccc(NC(=O)CN2CCCN(S(=O)(=O)c3ccc(F)cc3)CC2)c(OC)c1 | -54.6 |
| COc1ccc(NC(=O)CSc2nnc3ccc(-c4cccnc4)nn23)cc1 | -46.4 |
| Cc1nc2ccccn2c1CN(C)C(=O)C1CCC(=O)N(CCc2cccc(F)c2)C1 (centres unmarked) | -75.6 |

| Structure (SMILES) | hERG current change (%, negative = inhibition) at 10uM [%] |
| --- | --- |
| CCN1C(=NCCOC)N[C@@H](c2cccc(F)c2)C(C(=O)OC)=C1C | -14.3 |
| CCCN1C(=O)COc2ccc(C(=O)c3ccccc3C(=O)O)cc21 | 17.7 |
| CCOc1ccc(NC2=NCC(=O)N2Cc2cccs2)cc1.Cl | -1.9 |
| COc1ccc(C2C(C(=O)N3CCN(c4ccccn4)CC3)CCC(=O)N2c2ccc(OC)cc2)cc1 (centres unmarked) | -47.3 |
| Cc1nc2c(C)cccc2cc1C(=O)N/N=C/c1ccc(N(C)C)cc1 | -9.49 |
| O=C(Nc1ccc(Cc2ccncc2)cc1)c1ccc(Br)o1 | -35.8 |
| O=C(/C=C/c1ccccc1)C1C(=O)c2ccccc2C1=O | -0.201 |
| FC(F)Oc1ccc(NC(=S)NCc2nc3ccccc3[nH]2)cc1 | -79.2 |
| CCn1cc(Cl)c(C(=O)Nc2nc3ccccc3n2CCN2CCCCC2)n1 | -65.5 |
| CC(C)CCN1CCN(Cc2ccc(N3CCNC3=O)cc2)CC1CCO (centres unmarked) | -20.1 |
| CCOC(=O)N1CCN(C(=O)/C(=C/c2ccc(OC)c(OC)c2)NC(=O)c2ccccc2)CC1 | -34.5 |
| Cc1ccc2c(Cl)c(C(=O)NCc3cccnc3)sc2c1 | -46.4 |
| Cn1cccc1C(=O)c1cccc([N+](=O)[O-])c1 | -52.9 |
| Cc1noc(C)c1COC(=O)c1cccnc1Cl | 3.21 |
| O=C1COc2ccc(S(=O)(=O)Nc3ccc4c(c3)OCO4)cc2N1 | 19.4 |
| CCOc1ccc(/C=N/NC(=O)c2ccccc2C)cc1CN1CC2CC(C1)c1cccc(=O)n1C2 (centres unmarked) | -26.8 |
| O=C(/C=C/c1ccco1)NCCCN1CCN(CCCNC(=O)/C=C/c2ccco2)CC1 | -43.5 |
| CCOCCCNC(=O)C1CCN(Cc2cccc(OCc3ccccc3)c2)CC1.O=C(O)C(=O)O | -14.1 |
| Cc1cc(-c2nn(-c3ccccc3F)cc2CN2CCC(O)CC2)c(C)s1 | -28.9 |
| Cc1nc2ccc(-c3nc4ccccc4[nH]3)cc2[nH]1 | 7.78 |
| CCOC(=O)C1(Cc2ccc(OC)cc2)CCN(C(=O)c2cc(C)nn2C)CC1 | -40.5 |
| O=C(c1cc(COc2c(F)cccc2F)on1)N1CCCCCC1 | 4.46 |

— PMC4336329 (PLoS ONE, 2015)
